# Reference: PubChem BioAssay AID652189 (Johns Hopkins Ion Channel Center, 2013)
# Among all 2,300 compounds or so, about 900 (39%) were called active.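 The calls were made as follows: active = mean duplicate percent inhibition, scaled so buffer wells are 0 and the reference blocker 100, over three buffer SD above buffer mean; inactive = the rest.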 Not all results are given here.
# Biological target: Anoctamin-1 (Mus musculus) (UniProt Q8BHY3)
# Experiment: TMEM16A chloride channel inhibitors, confirmation, cell-based, re-confirmation (AID 652189)
# Settings: HEK293 TMEM16A/YFP-H148Q, iodide quench fluorescence, at 10 µM, ionomycin added to raise cell calcium; hits give high values
# Chain of Anoctamin-1 (Mus musculus) (Q8BHY3 whole entry, looked up): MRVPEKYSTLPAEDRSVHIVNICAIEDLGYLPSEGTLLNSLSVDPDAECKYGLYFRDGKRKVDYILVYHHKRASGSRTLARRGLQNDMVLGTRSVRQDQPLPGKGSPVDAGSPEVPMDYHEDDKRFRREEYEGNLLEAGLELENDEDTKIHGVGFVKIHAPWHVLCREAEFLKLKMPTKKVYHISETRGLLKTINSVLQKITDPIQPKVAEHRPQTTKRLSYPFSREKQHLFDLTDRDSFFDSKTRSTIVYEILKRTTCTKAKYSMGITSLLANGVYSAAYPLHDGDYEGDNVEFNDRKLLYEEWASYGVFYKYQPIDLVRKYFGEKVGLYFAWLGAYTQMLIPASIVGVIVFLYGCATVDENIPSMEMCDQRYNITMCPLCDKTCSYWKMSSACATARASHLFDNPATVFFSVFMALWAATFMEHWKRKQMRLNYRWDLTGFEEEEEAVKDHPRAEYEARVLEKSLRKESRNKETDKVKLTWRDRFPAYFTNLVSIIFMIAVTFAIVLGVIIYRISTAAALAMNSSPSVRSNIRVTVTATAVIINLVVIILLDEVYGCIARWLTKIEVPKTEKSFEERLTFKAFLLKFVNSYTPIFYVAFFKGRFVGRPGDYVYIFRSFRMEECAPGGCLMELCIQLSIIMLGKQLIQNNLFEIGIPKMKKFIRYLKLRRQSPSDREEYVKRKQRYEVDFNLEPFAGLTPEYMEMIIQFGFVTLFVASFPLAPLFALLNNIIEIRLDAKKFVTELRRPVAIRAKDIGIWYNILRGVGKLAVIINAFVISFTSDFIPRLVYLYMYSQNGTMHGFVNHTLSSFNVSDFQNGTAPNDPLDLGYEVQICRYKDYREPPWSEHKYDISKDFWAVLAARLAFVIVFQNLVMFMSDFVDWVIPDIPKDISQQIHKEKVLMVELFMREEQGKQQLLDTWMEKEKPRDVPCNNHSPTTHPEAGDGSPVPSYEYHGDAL
row,SMILES,inhibition
1,COC(=O)c1ccc(COC(=O)c2c(C)nn(Cc3ccccc3Cl)c2Cl)o1,16% (active)
2,COc1ccc2[nH]cc(/C=C(/C#N)S(=O)(=O)c3ccccc3)c2c1,28% (active)
3,COc1ccc(C(=O)NC2CCCc3c2cnn3-c2cccc(C)c2C)c(OC)n1 (stereo unspecified),65.5% (active)
4,CSc1nsc(NC(=O)Nc2ccccc2)n1,45% (active)
5,Cc1ccc(NC(=O)CN(C)CC(=O)Nc2cccc(F)c2)cc1[N+](=O)[O-],24.5% (active)
6,Cc1[nH]n(-c2cccc(Cl)c2)c(=O)c1-c1ccc(Cl)cc1,24% (active)
7,Cc1cc(C)cc(NS(=O)(=O)c2ccc(Oc3ncc(C(F)(F)F)cc3Cl)cc2)c1,inactive
8,Cc1ccc(C)c(N2CCN(S(=O)(=O)c3ccc4c(c3)oc(=O)n4C)CC2)c1,inactive
9,COc1ccc(-c2nc(CCNC(=O)c3ccc(Br)o3)cs2)cc1,inactive
10,Cc1ccc2c(c1)N(CC(=O)N1CCCc3ccccc31)C(=O)C(C)O2 (stereo unspecified),inactive
11,COc1cccc(CNS(=O)(=O)c2ccc3c(c2)CC(C)N3C(=O)C2CCC2)c1 (stereo unspecified),19.5% (active)
12,S=C(NCc1ccc(Cl)cc1)NC12CC3CC(CC(C3)C1)C2,46% (active)
13,CCOC(=O)C1=C(CN2CCc3ccccc32)NC(=O)NC1c1cccc([N+](=O)[O-])c1 (stereo unspecified),inactive
14,CCn1nccc1C(=O)Nc1ccc(S(=O)(=O)NC23CC4CC(CC(C4)C2)C3)cc1,inactive
15,CN(c1cccc(NC(=O)c2ccc(CN3CCc4ccccc4C3)cc2)c1)S(C)(=O)=O,20.5% (active)
16,COc1ccc(CCC(=O)c2ccc(OC)cc2)cc1,inactive
17,Cc1cccc(-n2c(SCC(N)=O)nc3c(c2=O)C2(CCCCC2)Cc2ccccc2-3)c1,22% (active)
18,COc1ccc(Cl)cc1NC(=O)CCS(=O)(=O)c1cc2c(cc1C)NC(=O)CO2,inactive
19,Cc1ccc(NC(=O)C(C)c2cccc(C(=O)c3ccccc3)c2)cc1 (stereo unspecified),30.5% (active)
20,CCc1cc2c(N3CCN(c4nnc(CC)s4)CC3)ncnc2s1,40% (active)
21,O=C(COC(=O)CCc1c[nH]c(=O)[nH]1)Nc1ccccc1Cl,inactive
22,Cc1ccc(N)cc1-n1c(C)ccc1C,inactive
23,COc1ccc(S(=O)(=O)NCCCCOc2ccc(Cl)cc2)cc1,23.5% (active)
24,Cc1cccc(N=Nc2c(O)[nH]c3ccc(F)cc23)c1,inactive
25,N#CC1=C(SCc2ccccc2)NC(=O)C(C#N)C12CCCC2 (stereo unspecified),17.5% (active)
26,O=C(COc1ccccc1)NCc1ccc2c(c1)OCO2,inactive

row,SMILES,inhibition
1,Cc1ccc(C)c(N2CCN(C(=O)CCCCn3c(=O)[nH]c4ccccc4c3=O)CC2)c1,inactive
2,CCOC(=O)N1CC=C2C(C#N)=C(N)C(C#N)(C#N)[C@H](c3cccs3)[C@H]2C1,inactive
3,O=C(CN1CCN(C(=S)NC2CCCC2)CC1)Nc1ccc(Oc2ccccc2)cc1,inactive
4,CN(C)c1cc[n+](Cc2ccccc2)cc1,inactive
5,Cc1nc(CNS(=O)(=O)c2ccc(Oc3ccccc3)cc2)cs1,inactive
6,Cc1noc(C)c1COC(=O)c1cc2ccccc2cc1O,inactive
7,CCN(CC)S(=O)(=O)c1ccc(N(C)Cc2ccc(C(F)(F)F)cc2)nc1,22% (active)
8,Cc1ccc(F)cc1NC(=O)Cc1nn(C)c(=O)c2ccccc12,34.5% (active)
9,O=C(O)c1ccc(NC(=O)C2CCCCC2)cc1,inactive
10,Cc1nc2c(C(=O)NCc3ccc4c(c3)OCO4)c[nH]n2c(=O)c1Cc1ccccc1F,18% (active)
11,CCCC(=O)Nc1ccccc1N1CCN(C(=O)c2ccccc2)CC1,inactive
12,S=C(NCC1CCCO1)N1CCN(c2ccc(Cl)c(Cl)c2)CC1 (stereo unspecified),21% (active)
13,Cc1nc2ccccc2cc1OCc1ccc(F)cc1,22.5% (active)
14,Cc1ccccc1-n1nnnc1SCCCC(=O)c1ccc(F)cc1,inactive
15,CC(=O)c1c(C)[nH]c(C(=O)COC(=O)c2cccc(S(=O)(=O)N(C)c3ccccc3)c2)c1C,33.5% (active)
16,CCCCCc1ccc(-c2ccc(C(=O)O)cc2)nc1,inactive
17,CCOC(=O)c1cccc(NC(=O)CCn2nnc3ccccc32)c1,inactive
18,O=C(CSCc1ccc(Cl)cc1)N1CCN(Cc2ccc3c(c2)OCO3)CC1,20% (active)
19,Cc1ccc(-c2noc(CSc3nnnn3-c3ccccc3)n2)cc1,inactive
20,O=C(NCCc1ccc2c(c1)OCCO2)c1cc2ccccc2o1,21% (active)
21,CCOC(=O)C(Sc1ncc(C#N)c(N)n1)C(C)C (stereo unspecified),inactive
22,O=C(Nc1ccccc1)c1ccccc1NC(=O)C(F)(F)F,26.5% (active)
23,Cn1c(CCN2CCCCCC2)nc2cc(NC(=O)Nc3ccccc3)ccc21,inactive
24,C=CCSc1nsc(NC(=O)Nc2cccc(C(C)=O)c2)n1,53% (active)
25,Cc1ccc(N2C(=O)S/C(=C/c3cn(C)c4ccccc34)C2=O)cc1,inactive
